HCMV inh: inhibitors of human cytomegalovirus. AID 1259415. 410,000 compounds, 4.5% hits. activity change, negative = inhibition, % at 57.5 µM. HFF cells, HCMV-luciferase reporter, 72 h; active compounds read low; in the data active = activity change below about -60%; inconclusive = no clear call, values can overlap the other calls; inactive = above about -39%; also: % is scaled to controls: 0 for no effect and ±100 for the full control effect
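Human foreskin fibroblasts infected with luciferase-reporter HCMV at MOI 1 PFU/cell, compounds at two doses. Luciferase measured 72 h post infection; normalized to buffer-only basal and Salinomycin (10uM) controls.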
Pf growth 48h: inhibits P. falciparum growth in the first generation, 48 h. 310,000 compounds, 5.9% hits. Potency, µM (series often up to 28.7 µM), without a hit: at the highest dose activity change, negative = inhibition, actives largely listed as inhibitors. P. falciparum luciferase growth in erythrocytes, 48 h. AID 504832; also: potency is read from the fitted curve at half-maximal effect; % is scaled to controls: 0 for no effect and ±100 for the full control effect
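Luciferase-expressing parasites in RBCs, 2% Hct / 0.1% parasitemia final; RPMI 1640 + 0.5% Albumax; 37 C, 5% CO2, one generation; luminescence read-out, lower signal = inhibition.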
HCV inh: HCV inhibition; 340,000 compounds, 3.4% hits; Huh7.5.1 HCVcc-Cre infection, luciferase reporter, 44 h; AID 651820; Potency, µM (top dose mostly 41.8 µM), for the others: top-dose activity change, negative = inhibition, most hits filed as inhibitors; also: potency is read from the fitted curve at half-maximal effect; % is scaled to controls: 0 for no effect and ±100 for the full control effect
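Luciferase read-out (15 sec integration) after a 15 min room-temperature substrate step quantifies HCVcc-Cre infection. Cells, 1,000 per well, had compound added 4 h post-plating, then virus at ~0.5 moi, and were cultured 44 h.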
Pf growth 96h: P. falciparum growth inhibition at 96 hours. 320,000 compounds, 6.9% hits. P. falciparum luciferase reporter growth, 96 h. Potency, µM (titrated, usually from 28.7 µM), for inactives: top-dose activity change, negative = inhibition, actives largely listed as inhibitors; also: potency is read from the fitted curve at half-maximal effect; % is scaled to controls: 0 for no effect and ±100 for the full control effect
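96 h incubation, 37 C, 5% CO2, of luciferase-reporter P. falciparum-infected RBCs (2% hematocrit, 0.05% parasitemia final) with test compounds; endpoint luminescence.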
Cycloheximide cs: counter-screen for Shiga toxin inhibitors: cycloheximide protein synthesis inhibition | cell reporter, cycloheximide protein synthesis inhibition counterscreen | max response, % | 300,000 compounds, 12% hits | AID 2314; in the data active = max response mostly above about 13%, no sharp cut-off; inactive = mostly below about 14%; also: read at 38.3 µM for the half of the compounds with a filed dose; 0% is about no effect
Shiga toxin inh: Shiga toxin inhibition; 290,000 compounds, 9.2% hits; inhibition, % at 38.7 µM; Vero cells, Shiga toxin protein synthesis inhibition reporter; in the data active = inhibition mostly above about 28%, no sharp cut-off; inactive = mostly below about 43%; also: 0% is about no effect
* = called active by the depositor; u = inconclusive; x = no result given; [ ] = remark or other dose. A selection: hits, their analogues and other compounds. The true share with any hit is near 21%. Unless noted, calls follow the shape of the dose curve; as a rule, active = well fitted inhibition curve with a large enough effect; inconclusive = small, poorly fitted or top-dose-only effect, or another doubt; inactive = no such curve, though single readings can be large or run the other way.

SMILES	HCMV inh	Pf growth 48h	HCV inh	Pf growth 96h	Cycloheximide cs	Shiga toxin inh
CC(C)Cn1cc(F)c(=O)n(CC(C)C)c1=O	-34.5	6.4%	6.3%	u	-1.5	17.8
Cc1oc(-c2ccccc2Cl)nc1CS(=O)(=O)CC(=O)NC1CCCC1	-7.7	u	-26.4%	u	-1.8	2.7
COc1ccc(C(=O)c2c(N)sc3c2CCN(C(=O)OC(C)(C)C)C3)cc1	-83.8*	13.1µM*	u	u	-6.2	-4.2
CCc1ccc(C(=O)COC(=O)c2n[nH]c3ccccc23)cc1	-65.2*	129.9%	-18.6%	120.0%	47.5*	87.0*
CC(C)C/C=C1\CCc2c([nH]c3ccccc23)C1=O	42.1	103.5%	-15.1%	110.5%	45.9*	88.4*
Cc1sc2c3ccsc3ccc2[n+]1C	-18.5	33.5%	-3.2%	50.9%	-10.1	-11.9
C/C(=N\Nc1nc(-c2ccccc2)cs1)c1cccs1	38.1	55.4%	2.82µM*	-14.7%	75.3*	118.3*
CCOC(=O)N1C(=O)[C@](CC)(c2ccccc2)N1C(=O)OCC	-7.5	10.1%	4.0%	2.9%	19.3*	9.2
O=C1C2C3C=CC(C3)C2C(=O)N1c1nc2ccccc2s1 (stereo not drawn)	7.9	22.7%	16.5%	8.28µM*	7.9	17.7
COc1ccc(CN(C(=O)c2snc(C(N)=O)c2N)C(C(=O)NC2CCCC2)c2cc(OC)ccc2OC)cc1 (stereo not drawn)	19.1	10.4µM*	-1.7%	2.08µM*	6.9	-3.5
Cc1ccc(C)c(CN2C(=O)c3ccccc3S(=O)c3ccc(C(=O)N(C)Cc4ccccc4)cc32)c1 (stereo not drawn)	-22.6	x	x	x	x	x
O=C(N/N=C(\CC(=O)c1cccs1)C(F)(F)F)c1ccncc1	-76.5*	0.233µM*	u	u	-1.4	9.8
CCOC(=O)c1ccc2c(c1)N(C(CC)C(=O)Nc1ccccc1OC)C(=O)c1ccccc1S2 (stereo not drawn)	-5.5	x	x	x	x	x
O=C(Cc1cnn(-c2ccccc2)c1)c1ccc(O)c(O)c1O	52.3	x	-19.8%	8.9%	17.1*	34.8
CCc1ccc(N(CC(=O)N2CCCCCC2)S(C)(=O)=O)cc1	-12.6	-10.4%	18.4%	u	1.7	-4.6
CC1CCN(S(=O)(=O)c2ccc3c(c2)c(=O)c(C(=O)NC2CCCC2)cn3C)CC1	40.6	35.5%	16.0%	u	-3.3	-7.5
Cc1ccc(OCCn2ncc3ccccc3c2=O)c(C)c1	-34.1	-22.4%	-24.8%	-23.4%	14.8*	25.9
O=C(c1cc2cc(F)ccc2[nH]1)N1CCc2ccccc2C1	2.9	u	-2.4%	u	19.6*	64.5*
CCOC(=O)c1cccc(NC(=O)c2ccc3snnc3c2)c1	27.7	x	x	x	x	x
Cc1nonc1CC(=O)NC1CCCc2c1cnn2-c1ccc(F)cc1F (stereo not drawn)	-36.4	3.9%	-8.7%	14.9%	0.9	16.2
C[C@@H]1CN([C@@H](C)CO)C(=O)CCCn2cc(nn2)CO[C@H]1CN(C)C(=O)Nc1ccc(C(C)(C)C)cc1	0.6	x	x	x	x	x
Cc1c(/C=N\NC(=O)c2ccc(F)cc2)cnn1C	-17.0	24.7%	12.1%	0.6%	16.4	26.5*
COC(=O)c1ccc(Oc2cc(C)nc(-n3nc(C)cc3C)n2)cc1	-75.9*	u	u	-7.8%	-0.7	-10.1
O=C(NC1=NCCS1)c1ccccc1	72.2	67.8%	-4.3%	u	16.8	19.9
Cc1ccc(NC(=O)CCCN2C(=O)COc3ccc(C)cc32)c(Cl)c1	11.3	x	x	x	x	x
SMILES	HCMV inh	Pf growth 48h	HCV inh	Pf growth 96h	Cycloheximide cs	Shiga toxin inh
O=[N+]([O-])c1ccc(-c2csc3[n+]2CCS3)cc1	-17.0	x	u	9.28µM*	-2.8	-15.0
O=S(=O)(NCc1ccccc1)c1ccc(S(=O)(=O)NCC2CCCO2)cc1 (stereo not drawn)	3.7	16.9%	4.2%	-5.3%	-0.6	-9.8
Cc1ccc2nc(-c3ccccc3)cc(C(=O)NCCCn3ccnc3)c2c1	72.8	13.1µM*	0.6%	u	-0.7	-2.7
COc1cccc2cc(-c3csc(NC(=O)CCC(=O)NCCCN4CCC(C)CC4)n3)c(=O)oc12	92.6	-48.3%	-3.9%	-8.5%	28.4*	72.9*
NS(=O)(=O)c1nn2cc(-c3ccccc3)nc2s1	x	x	x	x	19.2*	59.3*
O=CNc1c(Br)cc2c(c1Br)Cc1cc(Br)ccc1-2	11.5	x	u	x	x	x
Cc1cc(NC(=O)c2cc3n(n2)C(C(F)(F)F)CC(c2ccco2)N3)no1 (stereo not drawn)	4.7	x	-7.1%	10.4µM*	-1.1	30.6
CCCn1cc(SCC(=O)NCC2CCCO2)c2ccccc21 (stereo not drawn)	101.8	23.6%	u	15.1%	24.9*	42.4*
COc1ccc(CC(=O)OCC(=O)NC2CCCC(C)C2C)cc1OC (stereo not drawn)	3.5	x	3.4%	x	x	x
Cc1ccc(OCc2nc(-c3ccc(C(=O)NCc4ccc(OC(C)C)cc4)cc3)oc2C)cc1	-6.4	x	x	x	x	x
COc1cccc(NC(=O)CSc2c(C)cnc3c2c(=O)n(C)c(=O)n3C)c1	-14.2	x	x	x	x	x
CC(=O)Nc1ccc(OC(=O)c2ccccc2OC(C)=O)cc1	x	-0.6%	x	u	x	x
Cc1ccc(NC(=O)CN(C)CC(=O)Nc2cccc(F)c2)cc1S(=O)(=O)N1CCCCCC1	-65.9*	0.0%	u	u	6.3	14.4
O=C(NC(=S)NNC(=O)c1ccccc1F)c1cccnc1	34.6	-19.3%	15.3%	33.4%	20.3*	54.6*
Cc1ccc(NC(=O)c2cc(N(C)C)ccc2[P+](=O)O)cc1	31.5	86.5%	17.6%	-11.7%	83.7*	104.8*
O=C(Nc1ccccc1)c1cc(S(=O)(=O)Nc2cccnc2)ccc1Cl	-19.9	5.1%	9.8%	4.7%	1.0	-11.4
CCN(CC)c1ccc(S(=O)(=O)N2CCOCC2)cc1NC(=O)CN1C(=O)NC2(CCC(C)CC2)C1=O (stereo not drawn)	1.7	u	-23.1%	13.1µM*	x	x
O=C(O)C1Nc2c(O)cccc2C2C=CCC12 (stereo not drawn)	42.2	10.2%	u	14.7µM*	-2.8	-14.2
CCN1C(=O)[C@H]2[C@H]3[C@H](O)[C@H](O)C/C(=N\O[C@H](C)c4cn([C@H](CO)Cc5ccccc5)nn4)[C@@H]3CC[C@H]2C1=O	x	20.8%	-2.6%[8.37 µM]	-12.1%	-2.2	-13.2
CCC(=O)N1CCc2cc(Br)cc(S(=O)(=O)N3CCCC(C(=O)O)C3)c21 (stereo not drawn)	10.9	-10.6%	14.7%	26.3%	-4.9	1.0
O=C(CN1C(=O)CCS(=O)(=O)c2ccccc21)Nc1ccccc1F	28.6	-21.5%	8.1%	4.5%	-3.1	-1.9
COCCN(C(=O)CSc1nnc(-c2ccc(C(C)(C)C)cc2)n1N)c1c(N)n(CC(C)C)c(=O)[nH]c1=O	-17.3	u	2.9%	-24.9%	x	x
COc1cc2ccccc2cc1C(=O)N/N=C/c1ccc2c(c1)OCO2	u	8.3%	-24.0%	-3.3%	4.2	7.2
CC(=O)Oc1cc(C)c(OC(C)=O)c2ccccc12	-12.5	6.75µM*	x	4.78µM*	x	x
CCOC(=O)C1CCN(Cc2nnc(-c3ccccc3C)o2)CC1	-14.2	-4.8%	-3.1%	11.8%	2.2	-1.1
CC1CCCCC1NC(=O)CN(C)S(=O)(=O)c1cccc2cccnc12 (stereo not drawn)	-27.8	-10.5%	-13.6%	-3.1%	0.9	-1.2
CN1CCN(C(=O)c2ccc3c(c2)N(Cc2cccc(Cl)c2)C(=O)c2ccccc2S3(=O)=O)CC1	u	u	-20.3%	11.7µM*	-3.4	-8.1

Bioassay records: PubChem BioAssay, National Center for Advancing Translational Sciences (NCATS)
